Screening results: PubChem, several laboratories
TWEAK Fn14 block – TWEAK-Fn14 signaling inhibition | inhibition, % at 10 µM | hit rate 2% among 360,000 | AID 1159606 | TWEAK-stimulated Fn14 reporter cells, luciferase luminescence, 8 h; in the data active means inhibition above about 50%
EBV LMP1 NFkB – Epstein-Barr LMP1 NF-kappaB reporter inhibition | LMP1-induced NF-kappaB luciferase reporter cells, luminescence | inhibition, % at 12.5 µM | hit rate 0.69% among 350,000; in the data active means inhibition above about 41%;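 further: 0% = neutral control wells and 100% = reference inhibitor control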
HSF1 inh – HSF1 inhibition | NIH3T3-HGL HSE-luciferase, MG132-induced, luminescence 8 h; active compounds read low | hit rate 0.77% among 300,000 | AID 2098 | activity change, negative = inhibition, % at 7.5 µM (by protocol);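 active means more than half of replicate wells show activity change below -50%, luminescence cut by over half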;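 further: luciferase reports HSF-1 transcriptional activity via heat shock element; 0% = median of DMSO wells and -100% = zero luminescence signal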
HSP90 inh – HSP90 refolding inhibition in rabbit reticulocyte lysate. inhibition, % at 5.6 µM. luciferase refolding luminescence, 3 h. hit rate 0.91% among 290,000. AID 1789;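 active means inhibition above the screen-wide mean plus 3 SD, computed separately per campaign, cut at about 16% in these data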;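 further: 0% = DMSO wells and 100% = 60 µM geldanamycin wells; inhibitors lower the luminescence because luciferase stays unfolded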
TROY signal inh – TROY signaling inhibition | Q293 LMP1-TROYcd NF-kB luciferase reporter, 4 h | inhibition, % at 10 µM | hit rate 0.98% among 360,000;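 active means compounds whose plate-normalised and pattern-corrected inhibition of the luciferase reporter signal at the single screening dose is 50% or more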
HSF-1 act – increases HSF-1 driven luciferase reporter signal | activation, % at 9 µM | NIH3T3-HGL HSF-1 luciferase reporter, MG132, 8 h; 100% = twice DMSO control signal | hit rate 1.7% among 300,000;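 active means mean replicate activation of at least 50% with a set share of replicates each reaching 50%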;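 further: 0% = median of the neutral control wells and 100% = twice that signal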
* hit, by the source's call; ? = inconclusive; . = no result given; ! = a repeat was not active. Rows were chosen to be rich in hits. Some 4.7% of all compounds tested hit in one or more screens of this group.

SMILES | TWEAK Fn14 block | EBV LMP1 NFkB | HSF1 inh | HSP90 inh | TROY signal inh | HSF-1 act
Cc1nonc1OCCNc1ccc([N+](=O)[O-])cc1 | -1 | -1 | -5 | 1 | -6 | 4
Cn1cc(SCC(=O)NCC2CCCO2)c2ccccc21 (stereo not given) | -2 | 85* | -10 | . | 5 | -23
CCOC(=O)c1sc(NC(=O)c2ccc(S(=O)(=O)N3CCCCCC3)cc2)nc1-c1ccccc1 | 77* | -3 | -12 | 0 | 22 | -11
CCCCCCOC(=O)CCc1c(C)nc(N)[nH]c1=O | -8 | 5 | -2 | 7 | . | -4
Cc1ccc(-c2cnc3cc(C)nn3c2)cc1 | 74* | 32 | 17 | 13 | 18 | 57*
O=S(=O)(N/N=C\c1c(F)cccc1Cl)c1ccc(Cl)cc1 | 4 | -1 | 8 | 4 | 1 | -2
CC(=O)OC(C)C(=O)NS(=O)(=O)c1ccc(C)cc1 (stereo not given) | 6 | 7 | 38 | 0 | 22 | 71*
Cc1cc(C)cc(NS(=O)(=O)c2cnc(Cl)c(Cl)c2)c1 | 25 | -4 | -3 | 0 | -14 | 14
O=C(c1noc2c1CSc1ccccc1-2)N1CCN(c2ccc(Cl)cc2)CC1 | 6 | 68* | -3 | -2 | -3 | -5
CN(Cc1cnn(-c2ccc(F)cc2)c1)C(=O)[C@H]1O[C@@H](n2ccc(=O)[nH]c2=O)[C@H](O)[C@@H]1O | -14 | . | . | . | -3 | .
O=C(C=C1SCCS1)/C=C/c1ccco1 | -7 | 86* | 18 | 4 | -18 | 35
C=C(C)[C@@H]1C2=CC(C(=O)OC)=C(C[C@H](C(=C)C)[C@H]3O[C@H]3C3=C[C@H]1OC3=O)O2 | 72* | . | . | . | 2 | .
CC(C)c1c(C(=O)Nc2ccccc2)c(-c2ccccc2)c(-c2ccc(F)cc2)n1CC[C@@H](O)C[C@@H](O)CC(=O)O | -4 | . | . | . | -9 | .
CCOc1ccc2c(c1)[N+](C)(C)C(C)(C)C=C2C | 7 | -4 | -80* | 0 | -8 | -84
COCCN1C(=O)CCC1(C)C(=O)Nc1ccc2ccccc2c1 (stereo not given) | 2 | . | . | . | -4 | .
C(=Cc1c[nH]c2ccccc12)c1nccc2ccccc12 | 89* | -31 | . | . | 65* | .
Cc1ccc2nc(SCC(=O)NCc3ccc(F)cc3)[nH]c2c1 | 10 | 2 | 20 | 3 | 4 | 65*
CC(=O)Oc1ccc(C(=O)Nc2ccc(S(=O)(=O)NCC3CCCO3)cc2)cc1 (stereo not given) | 42 | -3 | -2 | -2 | 51* | -8
COc1ccc(-c2cnc3c(NC=O)cc(-c4ccccc4OC)cn23)cc1OC | 53* | . | . | . | 26 | .
COc1ccc(N=Nc2ccc(O)c3ncccc23)cc1 | -48 | ? | -26 | 0 | -9 | -28
CCCn1nc([N+](=O)[O-])c(C(C#N)c2nc3ccccc3o2)c(Cl)c1=O (stereo not given) | -44 | 3 | 76 | 0 | 57* | 97*
O=C(C1CCN(c2ncnc3c2nc2n3CCCCC2)CC1)N1CCN(c2cccc(Cl)c2)CC1 | 54* | 6 | 0 | 1 | 49 | -2
CCCS(=O)(=O)N1CCN(C(=O)c2ccco2)CC1 | 77* | 1 | -6 | -3 | 13 | 0
OC(c1ccc(-c2ccccc2)cc1)c1ncc(-c2ccccc2Cl)[nH]1 (stereo not given) | 0 | . | . | . | 6 | .
CCCCCCCC[n+]1cccc(C(=O)N(CC)CC)c1 | 18 | -2 | -6 | 1 | 4 | -7
SMILES | TWEAK Fn14 block | EBV LMP1 NFkB | HSF1 inh | HSP90 inh | TROY signal inh | HSF-1 act
O=C(O)C(O)c1ccccc1 (stereo not given) | 22 | 83*! | -4 | -1 | 1 | -15
O=C(Nc1nnc(-c2cccs2)o1)c1cccc(C(F)(F)F)c1 | 101* | ? | -2 | 3 | 9 | -13
COc1cc(NC(=O)c2ccc(-c3cnn(C)c3)c3ccoc23)cc(OC)c1OC | 10 | . | . | . | -21 | .
Cc1cccc(NC(=O)CNC(=O)c2cc(S(=O)(=O)N(C)C)ccc2N2CCCC2)c1C | 18 | -1 | . | . | -3 | .
NC(=O)C1CCN(CC(=O)Nc2ccc3c(c2)OCCO3)CC1 | 8 | 1 | . | . | -19 | .
COc1cccc(-c2cnc(C(O)c3ccc(C(C)(C)C)cc3)[nH]2)c1 (stereo not given) | 15 | . | . | . | 6 | .
N#C/C(=C\c1ccc(N2CCOCC2)o1)c1ccccc1 | 9 | -27 | 28 | 2 | -6 | 39
CCc1nc2ccc(C(=O)NCCCn3ccnc3)cn2c1N(C)CCC(C)C | -20 | . | . | . | 21 | .
C[C@H](NC(=O)c1ccccc1Cl)C(=O)NCCc1ccc(S(N)(=O)=O)cc1 | 13 | -3 | 7 | -1 | 9 | 56*
O=C(Nc1cccc(Cl)c1)c1ccc2c(=O)n3c(nc2c1)CCCCC3 | 41 | -23 | 4 | 2 | 53* | 12
CCn1c(=O)c2c3c(sc2n2cnnc12)CCC3 | 14 | -5 | -58* | 2 | -23 | -68
CC(=O)Nc1cc2c3c(cccc3c1)-c1ccccc1-2 | -49 | -32 | . | . | -69 | .
CC(C)CNC(=O)C1(C)CCCN1C(=O)Cc1cccc2ccccc12 (stereo not given) | -12 | . | . | . | -3 | .
Nc1ccn([C@@H]2O[C@H](CNS(=O)(=O)c3cc4ccccc4s3)[C@@H](O)[C@H]2O)c(=O)n1 | -2 | -5 | . | . | 2 | .
CCOc1cc(/C=N/Nc2nc(-c3cccc(S(=O)(=O)N4CCCC4)c3)cs2)ccc1O | 61* | 0 | 8 | -2 | 15 | 24
O=C(CN(C(=O)c1csnn1)c1ccc(F)c(Cl)c1)NCc1ccc(F)cc1 | -14 | -1 | 23 | 3 | -4 | 72*
O=C(CCN1C(=O)c2ccccc2S1(=O)=O)Nc1cc(Cl)ccc1Cl | -13 | 7 | 1 | . | -16 | 0
Cc1ccc([N+](=O)[O-])cc1S(=O)(=O)Nc1cccc(S(=O)(=O)Nc2ccccc2C(=O)O)c1 | 4 | 4 | . | . | -8 | .
COc1ccccc1OCCCOc1ccc([N+](=O)[O-])cc1Cl | -20 | -25 | 57 | -3 | -48 | 65*
O=C(Nc1ccc(S(=O)(=O)N2CCOCC2)cc1)c1ccc(CN2CCc3ccccc3C2)cc1 | . | . | 4 | 0 | . | -4
c1ccc(N2CCN(c3nc4cc5c(cc4s3)OCCO5)CC2)cc1 | 11 | -2 | 12 | -2 | -20 | 36
N#Cc1ccc(COc2cccc3cccnc23)cc1 | -11 | -5 | 18 | -1 | -33 | 38
COC(=O)c1cn(NC(=O)CC2CCCCC2)c(=O)c2ccccc12 | -7 | 2 | -2 | 5 | -7 | 6
CCCCCCc1cc2cc(C(=O)Nc3cccc(OC)c3)c(=O)oc2cc1O | 59* | 5 | -6 | 2 | 36 | 2
